Data published in PubChem BioAssay.
Calls of active or inactive are those of the source.

Experiments:
[1] = small molecules captured by biotinylated probe aFSTL3 – biochemical, small-molecule microarray, fluorescence 635/667, stem cell growth factor project, primary screen (AID 1064); details: higher = more signal;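 also: measures binding of the biotinylated anti-FSTL3 antibody to printed compounds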
[2] = binders from COS7 lysate, DM2A8 probe, primary screen, torsin A project, cell lysate, small-molecule microarray, fluorescence 635/667 (AID 1065); details: higher = more signal, COS7 lysate expressing mutant human TOR1A
[3] = small molecules captured by biotinylated probe aFGF2 – biochemical, small-molecule microarray, fluorescence 635/667, stem cell growth factor project, primary screen (AID 1067); details: higher = more signal;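 also: measures binding of biotinylated aFGF2 protein to printed compounds on slides; z-score merges feature fluorescence and signal-to-noise across triplicate slides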
[4] = small molecules captured by biotinylated probe aFGF10 – biochemical, small-molecule microarray, fluorescence 635/667, stem cell growth factor project, primary screen (AID 1071); details: higher = more signal;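 also: score merges 667 nm spot intensity and signal to noise from triplicate slides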
[5] = biological target: Neurogenic locus notch homolog protein 2 (Homo sapiens) (UniProt Q04721); test: small molecules binding Notch2 protein – biochemical, small-molecule microarray, 635 nm fluorescence, stem cell growth factors, primary screen (AID 1073); details: higher = more signal
[6] = biological target: Pro-neuregulin-1, membrane-bound isoform (Homo sapiens) (UniProt Q02297); test: small molecules binding neuregulin-1 protein – biochemical, small-molecule microarray, fluorescence 635/667, psychiatric disease protein project, primary screen (AID 1075); details: NRG1 binding, 635 nm fluorescence, higher = more signal;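 also: score combines 667 nm spot fluorescence with signal to noise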
[7] = test system: Neuregulin-1 EGF-like domain; test: small molecules binding NRG1 EGF domain – biochemical, small-molecule microarray, 635 nm fluorescence, primary screen (AID 1081); details: higher = more signal;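 also: binding of the protein to compounds printed on small-molecule microarray slides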
[8] = FRG1 expression reporter modulators in myotubes – cell-based, C2C12 myotubes, firefly/Renilla luciferase, luminescence, FRG1 inhibition for FSHD, primary screen (AID 1084); details: FRG1 promoter luciferase, higher = more signal, called active from +8 up or from −8 down
[9] = small molecules captured by biotinylated probe aFST – biochemical, small-molecule microarray, fluorescence 635/667, stem cell growth factor project, primary screen (AID 1086); details: higher = more signal;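 also: score merges 667 nm fluorescence with signal-to-noise of each printed compound spot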
[10] = binders of probe aHhip on microarray, primary screen, stem cell growth factor project, biochemical, small-molecule microarray, fluorescence 635/667 (AID 1087); details: higher = more signal;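 also: score merges spot fluorescence at 667nm with spot signal to noise ratio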
[11] = test system: PRMT1 (protein arginine N-methyltransferase 1); test: small molecules binding arginine methyltransferase PRMT1 – biochemical, small-molecule microarray, 635 nm fluorescence, primary screen (AID 1088); details: higher = more signal;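 also: binding of Prmt1 protein to compounds spotted on small-molecule microarray slides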
[12] = growth effects on S. cerevisiae YJM789 – YJM789 clinical isolate, OD600, 24 h, basal, primary screen (AID 1089); details: higher = more signal, called active from +8 up or from −8 down;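 also: growth of clinical yeast isolate S. cerevisiae YJM 789 seeded 1000 cells per well; test concentration not given here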
[13] = S. pombe growth modifiers, basal conditions – strain 972, OD600, 24 h, no modulator, primary screen (AID 1090);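 also: basal condition with compound alone and no growth modifier present; test concentration not given here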; details: S. pombe 972 growth, higher = more signal, called active from +8 up or from −8 down
[14] = budding yeast growth modifiers under rapamycin – strain BY4716, OD600, 96 h, primary screen (AID 1091); also: test concentration not given here; details: S. cerevisiae BY4716 + rapamycin, higher = more signal, called active from +8 up or from −8 down
[15] = biological target: Torsin-1A-interacting protein 2 (Homo sapiens) (UniProt Q8NFQ8); test: small molecules binding lysate-expressed LULL1 – cell lysate, human LULL1 lysate, 635/667 nm fluorescence, primary screen (AID 1092); details: small-molecule microarray, hLULL1 lysate binding, 635 nm fluorescence; higher = more signal;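 also: probe is lysate of COS7 cells overexpressing human LULL1; score merges per-feature 667 nm fluorescence with signal-to-noise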
[16] = optical density change of DRC41 E. coli – strain DRC41, OD650, 24 h, E. coli filamentation project, primary screen (AID 1093);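 also: MC1000 strain lacking acrAB efflux and sulA so SOS filamentation is blocked; test concentration not given here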; details: E. coli DRC41 growth, higher = more signal, called active from +8 up or from −8 down
[17] = probe aLefty2 binding to arrayed compounds – biochemical, biotinylated probe, 635/667 nm fluorescence, primary screen (AID 1094); details: small-molecule microarray, higher = more signal;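 also: score merges spot fluorescence near 667 nm with spot signal-to-noise ratio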
[18] = test system: Noggin (protein binding on small-molecule microarray); test: small molecules binding Noggin protein – biochemical, 635/667 nm fluorescence, primary screen (AID 1095); details: 635 nm fluorescence, higher = more signal;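 also: score merges 667 nm feature fluorescence with signal to noise over triplicate slides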
[19] = biological target: Neurogenic locus notch homolog protein 3 (Homo sapiens) (UniProt Q9UM47); test: small molecules binding NOTCH3 protein – biochemical, 635/667 nm fluorescence, primary screen (AID 1096); details: small-molecule microarray, 635 nm fluorescence, higher = more signal
[20] = probe aEGFR binding to arrayed compounds – biochemical, biotinylated probe, 635/667 nm fluorescence, primary screen (AID 1097); details: small-molecule microarray, higher = more signal;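 also: probe is a biotinylated anti-EGFR antibody binding compounds printed on slides; score combines fluorescence near 667 nm and signal to noise of each spot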

Pro-neuregulin-1, membrane-bound isoform (Homo sapiens), sequence (Q02297 whole entry, looked up, the tested form may be a part, canonical isoform): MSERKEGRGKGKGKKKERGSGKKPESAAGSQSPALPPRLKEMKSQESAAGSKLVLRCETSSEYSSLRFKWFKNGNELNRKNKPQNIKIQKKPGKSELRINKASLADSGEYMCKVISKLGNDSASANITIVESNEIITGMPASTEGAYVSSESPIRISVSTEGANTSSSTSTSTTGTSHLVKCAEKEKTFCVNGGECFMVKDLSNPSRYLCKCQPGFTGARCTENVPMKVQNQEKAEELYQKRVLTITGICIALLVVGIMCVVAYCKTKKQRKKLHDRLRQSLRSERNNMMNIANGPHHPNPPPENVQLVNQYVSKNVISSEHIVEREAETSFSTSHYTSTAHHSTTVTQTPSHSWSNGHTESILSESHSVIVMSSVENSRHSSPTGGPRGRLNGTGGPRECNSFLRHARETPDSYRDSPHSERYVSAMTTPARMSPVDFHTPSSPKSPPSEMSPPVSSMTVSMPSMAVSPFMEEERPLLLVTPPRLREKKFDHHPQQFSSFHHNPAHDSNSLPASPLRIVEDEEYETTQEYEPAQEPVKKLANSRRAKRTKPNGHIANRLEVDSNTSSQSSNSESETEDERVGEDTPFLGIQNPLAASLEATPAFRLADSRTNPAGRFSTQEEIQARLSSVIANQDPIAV
Neurogenic locus notch homolog protein 3 (Homo sapiens), sequence (Q9UM47 whole entry, looked up): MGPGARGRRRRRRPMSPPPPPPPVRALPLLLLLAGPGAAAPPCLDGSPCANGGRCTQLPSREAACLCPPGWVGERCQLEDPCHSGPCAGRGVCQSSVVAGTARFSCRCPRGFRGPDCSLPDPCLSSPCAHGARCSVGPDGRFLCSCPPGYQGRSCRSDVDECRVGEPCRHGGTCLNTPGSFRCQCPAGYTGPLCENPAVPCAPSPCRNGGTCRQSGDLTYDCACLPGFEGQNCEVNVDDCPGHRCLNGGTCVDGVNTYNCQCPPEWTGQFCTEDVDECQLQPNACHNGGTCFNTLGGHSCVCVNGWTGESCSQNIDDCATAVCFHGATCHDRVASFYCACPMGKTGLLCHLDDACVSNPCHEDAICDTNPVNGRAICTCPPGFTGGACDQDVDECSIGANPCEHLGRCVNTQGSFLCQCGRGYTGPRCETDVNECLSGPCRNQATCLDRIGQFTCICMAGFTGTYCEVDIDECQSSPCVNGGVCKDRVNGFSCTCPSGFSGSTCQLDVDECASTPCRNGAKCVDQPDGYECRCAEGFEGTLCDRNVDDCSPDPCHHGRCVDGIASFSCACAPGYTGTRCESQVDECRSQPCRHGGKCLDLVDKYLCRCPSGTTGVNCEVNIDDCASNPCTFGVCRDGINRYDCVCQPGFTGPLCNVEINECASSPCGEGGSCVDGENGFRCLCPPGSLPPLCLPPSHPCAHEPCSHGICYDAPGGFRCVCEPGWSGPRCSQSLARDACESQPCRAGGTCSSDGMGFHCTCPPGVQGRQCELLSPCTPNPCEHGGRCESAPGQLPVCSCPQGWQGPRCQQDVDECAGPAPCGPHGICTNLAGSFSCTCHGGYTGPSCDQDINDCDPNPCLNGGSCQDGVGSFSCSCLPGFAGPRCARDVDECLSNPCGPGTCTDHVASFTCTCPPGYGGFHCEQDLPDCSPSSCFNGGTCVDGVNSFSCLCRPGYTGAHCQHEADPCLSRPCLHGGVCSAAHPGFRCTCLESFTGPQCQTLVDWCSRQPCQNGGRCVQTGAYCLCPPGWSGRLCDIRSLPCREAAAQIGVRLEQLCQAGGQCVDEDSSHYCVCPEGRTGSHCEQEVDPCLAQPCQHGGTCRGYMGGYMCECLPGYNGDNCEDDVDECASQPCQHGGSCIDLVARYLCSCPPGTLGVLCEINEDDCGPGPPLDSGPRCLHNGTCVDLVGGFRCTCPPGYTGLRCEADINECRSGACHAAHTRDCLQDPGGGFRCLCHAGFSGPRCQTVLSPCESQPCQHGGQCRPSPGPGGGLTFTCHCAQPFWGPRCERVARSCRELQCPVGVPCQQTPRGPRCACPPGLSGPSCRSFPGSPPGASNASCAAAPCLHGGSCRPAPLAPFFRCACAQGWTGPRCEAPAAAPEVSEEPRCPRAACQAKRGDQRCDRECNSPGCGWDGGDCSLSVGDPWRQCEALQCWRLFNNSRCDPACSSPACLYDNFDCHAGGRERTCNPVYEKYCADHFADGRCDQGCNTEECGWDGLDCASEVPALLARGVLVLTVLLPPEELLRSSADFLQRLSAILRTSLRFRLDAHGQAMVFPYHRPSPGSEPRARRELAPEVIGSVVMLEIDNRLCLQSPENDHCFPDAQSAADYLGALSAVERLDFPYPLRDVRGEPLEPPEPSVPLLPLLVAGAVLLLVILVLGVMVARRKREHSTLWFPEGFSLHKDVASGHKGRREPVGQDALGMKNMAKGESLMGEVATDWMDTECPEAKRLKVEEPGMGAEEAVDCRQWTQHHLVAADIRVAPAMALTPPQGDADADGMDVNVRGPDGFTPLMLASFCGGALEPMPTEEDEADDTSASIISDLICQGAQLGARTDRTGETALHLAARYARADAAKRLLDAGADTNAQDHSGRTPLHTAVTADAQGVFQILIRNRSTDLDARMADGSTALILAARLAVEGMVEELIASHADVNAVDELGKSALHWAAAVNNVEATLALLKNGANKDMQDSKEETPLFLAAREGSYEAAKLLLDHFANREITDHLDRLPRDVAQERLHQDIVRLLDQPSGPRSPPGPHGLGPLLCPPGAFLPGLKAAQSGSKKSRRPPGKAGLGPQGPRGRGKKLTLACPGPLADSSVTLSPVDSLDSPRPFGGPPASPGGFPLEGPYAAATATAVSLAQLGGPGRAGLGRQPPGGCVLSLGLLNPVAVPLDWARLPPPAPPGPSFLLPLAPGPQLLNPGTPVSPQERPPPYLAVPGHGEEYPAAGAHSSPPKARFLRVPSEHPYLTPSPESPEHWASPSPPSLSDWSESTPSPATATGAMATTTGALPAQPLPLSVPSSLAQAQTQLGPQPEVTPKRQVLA
Torsin-1A-interacting protein 2 (Homo sapiens), sequence (Q8NFQ8 whole entry, looked up): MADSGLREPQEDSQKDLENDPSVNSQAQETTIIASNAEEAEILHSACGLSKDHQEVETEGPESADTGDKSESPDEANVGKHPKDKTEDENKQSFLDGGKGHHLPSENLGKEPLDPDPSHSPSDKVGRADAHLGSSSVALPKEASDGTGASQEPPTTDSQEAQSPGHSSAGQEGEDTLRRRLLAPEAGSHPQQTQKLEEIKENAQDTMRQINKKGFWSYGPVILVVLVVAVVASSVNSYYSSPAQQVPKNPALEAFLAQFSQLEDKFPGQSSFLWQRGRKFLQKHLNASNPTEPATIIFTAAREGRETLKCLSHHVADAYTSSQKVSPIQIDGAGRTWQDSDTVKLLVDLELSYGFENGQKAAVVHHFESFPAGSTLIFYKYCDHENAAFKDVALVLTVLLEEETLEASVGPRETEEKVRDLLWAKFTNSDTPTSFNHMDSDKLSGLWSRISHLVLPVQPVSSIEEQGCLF

| Compound | composite z-score [1] | composite z-score [2] | composite z-score [3] | composite z-score [4] | composite z-score [5] | composite z-score [6] | composite z-score [7] | z-score [8] | composite z-score [9] | composite z-score [10] | composite z-score [11] | z-score [12] | z-score [13] | z-score [14] | composite z-score [15] | z-score [16] | composite z-score [17] | composite z-score [18] | composite z-score [19] | composite z-score [20] |
| --- | --- | --- | --- | --- | --- | --- | --- | --- | --- | --- | --- | --- | --- | --- | --- | --- | --- | --- | --- | --- |
| C[C@]1(C(=O)NCc2ccccc2)c2ccccc2C(=O)N(Cc2ccc(OC(F)(F)F)cc2)[C@H]1c1ccc(CO)cc1 | 0.161 | 1.14 | -0.0507 | -0.0562 | -0.323 | 0.349 | 0.711 | -4.27 (inactive) | -0.409 | -0.431 | -0.0073 | -0.913 (inactive) | -0.935 (inactive) | -0.67 (inactive) | 2.06 | 1.36 (inactive) | -0.0719 | 0.0824 | -0.184 | -0.0689 |
| O=C(CS)NCCCCCCNC(=O)[C@H]1C[C@H]2C(=O)N3CCC[C@H]3C(=O)N2[C@H]1c1cccc(OCCO)c1 | 0.255 | 0.7 | -0.0802 | 0.635 | 0.698 | 1.23 | 1.4 | 0.865 (inactive) | 0.189 | 0.235 | 1.5 | -0.319 (inactive) | -0.26 (inactive) | 0.0927 (inactive) | 3.05 | -0.983 (inactive) | 0.105 | 0.858 | 1.1 | 0.0219 |
| N#Cc1ccc(NN2C(C(O)C3CCCCC3)C=CC3C(=O)N(c4ccccc4)C(=O)C32)cc1 (stereo not given) | 0.0086 | -0.433 | 0.0429 | 0.461 | 1.58 | 1.31 | 1.33 | -0.585 (inactive) | 1.38 | 0.754 | 1.45 | -0.21 (inactive) | 0.661 (inactive) | 2.46 (inactive) | 3.26 | -1.08 (inactive) | 0.217 | -0.0519 | 1.03 | 0.0065 |
| COCCOC(=O)N1C(=O)[C@@]2(c3cc(C#CC4=CCCCC4)ccc31)[C@H](C(=O)NC[C@H](O)c1ccccc1)[C@H]1C(=O)O[C@H](c3ccccc3)[C@H](c3ccccc3)N1[C@@H]2c1ccc(O)cc1 | -0.377 | 0.189 | -0.105 | 0.797 | 1.23 | 0.996 | 1.19 | 0.591 (inactive) | 0.353 | -0.0296 | 1.54 | 1 (inactive) | 0.0198 (inactive) | 1.83 (inactive) | 2.08 | 2.13 (inactive) | 0.0723 | 0.829 | 1.06 | 0.0937 |
| CC(=O)NCCCC[C@@H]1NC(=O)[C@H]2C[C@@H](C(=O)NCCCCCC[N+](C)(C)C)[C@@H](c3cccc(OCCO)c3)N2C1=O | -0.374 | 0.645 | -0.0894 | 0.245 | 0.117 | 1.5 | 1.42 | 5.18 (inactive) | -0.0568 | -0.201 | 1.53 | -0.752 (inactive) | 0.0936 (inactive) | -0.425 (inactive) | 2.98 | 1.23 (inactive) | -0.16 | 1.19 | 0.97 | -0.0967 |
| COCCOC(=O)N1C(=O)[C@@]2(c3cc(C#CCNC(N)=O)ccc31)[C@H](c1ccccc1OCCO)N1[C@H](c3ccccc3)[C@H](c3ccccc3)OC(=O)[C@H]1[C@@H]2C(N)=O | -0.309 | 0.092 | -0.171 | 0.244 | 0.77 | 0.429 | 0.874 | -1.33 (inactive) | 0.477 | -0.284 | 1.55 | 1.86 (inactive) | 1.59 (inactive) | 3.25 (inactive) | -0.0889 | -0.244 (inactive) | -0.0823 | 1.1 | 1.09 | -0.0512 |
| [N-]=[N+]=NCc1ccccc1[C@@H]1OC(c2ccc(OCCCO)cc2)=N[C@]1(Cc1ccccc1)C(=O)N1CCCCC1 | 0.49 | 1.1 | 0.0703 | 1.05 | 1.5 | 1.18 | 1.12 | -1.03 (inactive) | 1.49 | 0.212 | 1.15 | -0.202 (inactive) | -1.09 (inactive) | 1.66 (inactive) | 2.74 | 1.47 (inactive) | 0.332 | 1.46 | 1.07 | 0.193 |
